Values joined by “and” are separate entries in the source; they are usually repeats but may differ in a detail not shown here. Equal entries are not always repeated. Records with an inconclusive call do not appear. Active and inactive are the calls of the source.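 The calls were made as follows, unless noted: active = normalized viability below 100% at a tested concentration; inactive = the rest.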
Experiments:
[1] = stimulators of nuclear beta-catenin in C2C12, primary screen, imaging, WNT3A-conditioned medium, mouse C2C12, NPC library (AID 1117326; in the data active = nuclear beta-catenin stimulation mostly above about 4.2%, no sharp cut-off; inactive = mostly below about 10%); settings: stronger effect = higher value
[2] = stimulators of insulin release from INS-1E, primary screen, cell-based, 5 mM glucose, NPC library (AID 1117329;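 active = compound raises insulin release from rat beta cells at 5 mM glucose, no numeric limit stated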); settings: rat INS-1E insulin secretion, at 10 µM, stronger effect = higher value
[3] = growth inhibition of GSK3B-pretreated HCT116 cells – cell-based, CellTiter-Glo, 0.2 to 20 µM (AID 1117336;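 active = compounds lowering colon cancer cell viability after pretreatment blocking the GSK3B kinase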); settings: HCT116 viability after GSK3B inhibitor, at 20 µM, stronger effect = higher value
[4] = inhibition of endothelial tube formation, primary screen, imaging, VEGF stimulated, CD31 staining, tube area, NPC library (AID 1117340;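 active = compound that reduces growth-factor-driven endothelial tube area in a mixed cell culture, no cutoff stated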); settings: VEGF-stimulated ADSC/ECFC co-culture, at 10 µM, stronger effect = higher value
[5] = glucagon-like peptide 1 release enhancers, primary assay, NCI-H716 cell line, NPC library (AID 1117341;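 active = compound raises GLP1 secretion from the human gut endocrine cells, with no numeric limit stated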); settings: NCI-H716 cells, at 10 µM, stronger effect = higher value
[6] = HCT116 colon cancer cell growth inhibition, primary screen, CellTiter-Glo luminescence, NPC library (AID 1117342;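 active = compounds that lower survival of HCT116 colon cancer cells in the luminescence readout, no numeric limit stated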); settings: at 20 µM (top of the series)
[7] = CellTiter-Glo luminescent readout of SW480 viability loss, NPC library primary (AID 1117343;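 active = compounds that lower viability of the colon cancer cells in the luminescence readout, with no numeric limit stated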); settings: CellTiter-Glo luminescence; at 20 µM (top of the series) unless noted
[8] = decreased DLD-1 cellular survival, CellTiter-Glo luminescent readout, NPC compound collection, primary HTS (AID 1117346;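 active = compounds that lower survival of DLD-1 colon cancer cells in the luminescence readout, no cutoff given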); settings: DLD-1 viability, CellTiter-Glo luminescence; at 20 µM (top of the series)
[9] = growth inhibition of DIPG glioma cells, dose response, cell-based, SU-DIPG-XVII, MIPE5.0, CellTiter-Glo, qHTS (AID 1347060; cut-off not given, nearly all actives have AC50 up to about 26 µM;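 as to AC50: cells exposed to compound for 48 hours before viability readout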); settings: SU-DIPG-XVII viability, CellTiter-Glo ATP luminescence
[10] = growth inhibition of DIPG glioma cells, dose response, cell-based, SU-DIPG-XIII, MIPE4.0, CellTiter-Glo, qHTS (AID 1347061; cut-off not given, nearly all actives have AC50 up to about 37 µM;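 also: cells exposed to compound for 48 hours before readout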); settings: SU-DIPG-XIII viability, CellTiter-Glo ATP luminescence
[11] = SU-DIPG-VI glioma cell viability, MIPE4.0 library, CellTiter-Glo luminescence, qHTS (AID 1347066; cut-off not given, nearly all actives have AC50 up to about 30 µM;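 also: cells exposed to compound for 48 hours before readout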); settings: CellTiter-Glo ATP luminescence
[12] = SU-DIPG-XXV glioma cell viability, MIPE5.0 library, qHTS (AID 1347068; cut-off not given, nearly all actives have IC50 up to about 30 µM;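 as to IC50: cells exposed to compound for 48 hours before viability readout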)
[13] = sensitizers of A549 cells to miR-34 induction, primary screen, imaging, A549 dox-inducible miR-34, nuclei and caspase counts (AID 1347080;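 active = compounds whose cell count with miR-34 switched on is under 0.7 times the count with it off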); settings: A549 miR-34 inducible, Hoechst nuclei count, 48 h
[14] = survival rescue of mitochondrial mutant cells in low glucose, primary screen, MELAS cybrids, Rieske KO mouse fibroblasts, CellTiter-Glo (AID 1508586;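 active = mean z-score across replicates of 1.96 or higher in either the MELAS or the Rieske mutant cell line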;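 also: z relative to plate mean and SD of compound and empty wells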)
[15] = ovarian cancer cell viability with rucaparib, profiling panel, oncology-focused library, rucaparib conditional (AID 1508598); settings: patient-derived ovarian cancer cells, CellTiter-Glo viability, 144 h, stronger effect = lower value
[16] = liver-stage malaria parasite growth inhibition, primary screen, cell-based, HepG2, luciferase luminescence, HepG2 viability (AID 624349; in the data active = parasite load remaining mostly below about 12%, no sharp cut-off; inactive = mostly above about 10%;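 also: 100% = mean of DMSO negative control wells on the same plate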); settings: P. berghei liver stage in HepG2, luciferase luminescence, concentration not given here; parasite load remaining: stronger effect = lower value; viability: measured here: HepG2 viability without parasites
[17] = biological target: NAD(+) hydrolase SARM1 (Homo sapiens) (UniProt Q6SZW1); assay: SARM1 TIR NADase inhibitors, cell lysate, NAD-Glo luminescence (AID 1508614;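 active = compound whose remaining NAD level is above about 45 nM, limit read from the data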;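 also: higher remaining NAD means stronger inhibition of SARM1 NADase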); settings: SAM-TIR HEK293T lysate NADase, at 1 µM, stronger effect = higher value
[18] = viability rescue of complex I mutant cybrids, primary screen, cell-based, galactose medium, ATP luminescence (AID 1645843;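 active = z-score of at least 1.8 in each of two replicates, scored against plate mean and spread of sample wells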;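 also: positive z means more ATP and so rescue of galactose-driven cybrid death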); settings: complex I mutant cybrid cells, 72 h, stronger effect = higher value
[19] = stronger effect = lower value, cell number ratio, induced over uninduced
[20] = measured here: relative caspase fold change +Dox/-Dox
[21] = measured here: total cells with miR-34 induction, stronger effect = lower value
[22] = measured here: total cells without miR-34 induction
[23] = MELAS cybrid survival, CellTiter-Glo 48 h, stronger effect = higher value
[24] = Rieske KO mouse fibroblast survival, CellTiter-Glo 72 h

Sequence of NAD(+) hydrolase SARM1 (Homo sapiens) (Q6SZW1 whole entry, looked up): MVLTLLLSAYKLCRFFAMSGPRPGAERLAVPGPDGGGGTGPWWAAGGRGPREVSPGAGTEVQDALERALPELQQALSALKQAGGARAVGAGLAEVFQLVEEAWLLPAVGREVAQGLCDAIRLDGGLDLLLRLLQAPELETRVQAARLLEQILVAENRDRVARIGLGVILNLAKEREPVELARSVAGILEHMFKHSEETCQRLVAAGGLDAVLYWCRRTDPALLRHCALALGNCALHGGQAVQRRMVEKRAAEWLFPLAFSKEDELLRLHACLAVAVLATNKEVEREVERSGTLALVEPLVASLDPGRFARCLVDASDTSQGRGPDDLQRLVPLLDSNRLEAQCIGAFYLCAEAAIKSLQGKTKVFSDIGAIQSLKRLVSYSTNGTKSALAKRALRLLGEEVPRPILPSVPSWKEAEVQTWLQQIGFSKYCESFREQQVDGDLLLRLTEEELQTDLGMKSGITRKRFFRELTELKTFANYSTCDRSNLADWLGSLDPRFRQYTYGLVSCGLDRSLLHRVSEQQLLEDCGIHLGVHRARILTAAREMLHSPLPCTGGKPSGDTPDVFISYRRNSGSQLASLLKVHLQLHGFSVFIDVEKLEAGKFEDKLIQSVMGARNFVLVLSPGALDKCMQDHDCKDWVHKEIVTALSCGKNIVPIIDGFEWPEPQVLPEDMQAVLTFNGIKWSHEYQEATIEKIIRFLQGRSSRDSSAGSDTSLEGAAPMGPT

CNC(=O)c1cc(Oc2ccc(NC(=O)Nc3ccc(Cl)c(C(F)(F)F)c3)cc2)ccn1
0.813 and 0.844: z-score [14, 24]
1320 and 3300: cell count [13, 21]
1350 and 2320: cell count [13, 22]
active: viability decrease [3] 120% | tube area decrease [4] 111% | inhibition of viability [6] 124% | viability decrease (inhibition) [7] 166% | viability decrease (inhibition) [8] 102% | AC50 [9] 14.8 µM | AC50 [10] 18.7 µM | AC50 [11] 20.9 µM | IC50 [12] 10.5 µM | viability ([15]; at 0.000305 µM, OCI-P5x cells, without rucaparib) 97.6% | viability ([15]; at 0.00122 µM, OCI-P5x cells, without rucaparib) 99.4% | viability ([15]; at 0.00488 µM, OCI-P5x cells, without rucaparib) 99.4% | viability ([15]; at 0.0781 µM, OCI-P5x cells, without rucaparib) 99.6% | viability ([15]; at 5 µM, OCI-P5x cells, with rucaparib 20 µM, 100% = cells with rucaparib alone) 31.8%
0.87 and 0.612: fold change [13, 20]
9.1%: nuclear beta-catenin stimulation ([1]; stimulation, at 2 µM)
inactive: nuclear beta-catenin stimulation ([1]; at 10 µM) -1.4% | insulin secretion stimulation [2] 0.4% | GLP1 secretion stimulation [5] -3.6% | fold change [13, 19] 0.979 and 1.42 | z-score [14, 23] -0.549 and -0.383 | viability ([15]; at 0.000305 µM, OCI-C5x cells, with rucaparib 10 µM, 100% = cells with rucaparib alone) 115% | viability ([15]; at 0.000305 µM, OCI-C5x cells, without rucaparib) 112% | viability ([15]; at 0.000305 µM, OCI-P5x cells, with rucaparib 20 µM, 100% = cells with rucaparib alone) 124% | viability ([15]; at 0.00122 µM, OCI-C5x cells, with rucaparib 10 µM, 100% = cells with rucaparib alone) 119% | viability ([15]; at 0.00122 µM, OCI-C5x cells, without rucaparib) 111% | viability ([15]; at 0.00122 µM, OCI-P5x cells, with rucaparib 20 µM, 100% = cells with rucaparib alone) 129% | viability ([15]; at 0.00488 µM, OCI-C5x cells, with rucaparib 10 µM, 100% = cells with rucaparib alone) 119% | viability ([15]; at 0.00488 µM, OCI-C5x cells, without rucaparib) 114% | viability ([15]; at 0.00488 µM, OCI-P5x cells, with rucaparib 20 µM, 100% = cells with rucaparib alone) 136% | viability ([15]; at 0.0195 µM, OCI-C5x cells, with rucaparib 10 µM, 100% = cells with rucaparib alone) 111% | viability ([15]; at 0.0195 µM, OCI-C5x cells, without rucaparib) 112% | viability ([15]; at 0.0195 µM, OCI-P5x cells, with rucaparib 20 µM, 100% = cells with rucaparib alone) 133% | viability ([15]; at 0.0195 µM, OCI-P5x cells, without rucaparib) 101% | viability ([15]; at 0.0781 µM, OCI-C5x cells, with rucaparib 10 µM, 100% = cells with rucaparib alone) 108% | viability ([15]; at 0.0781 µM, OCI-C5x cells, without rucaparib) 106% | viability ([15]; at 0.0781 µM, OCI-P5x cells, with rucaparib 20 µM, 100% = cells with rucaparib alone) 144% | viability ([15]; at 0.313 µM, OCI-C5x cells, with rucaparib 10 µM, 100% = cells with rucaparib alone) 111% | viability ([15]; at 0.313 µM, OCI-C5x cells, without rucaparib) 116% | viability ([15]; at 0.313 µM, OCI-P5x cells, with rucaparib 20 µM, 100% = cells with rucaparib alone) 144% | viability ([15]; at 0.313 µM, OCI-P5x cells, without rucaparib) 105% | viability ([15]; at 1.25 µM, OCI-C5x cells, with rucaparib 10 µM, 100% = cells with rucaparib alone) 116% | viability ([15]; at 1.25 µM, OCI-C5x cells, without rucaparib) 120% | viability ([15]; at 1.25 µM, OCI-P5x cells, with rucaparib 20 µM, 100% = cells with rucaparib alone) 155% | viability ([15]; at 1.25 µM, OCI-P5x cells, without rucaparib) 114% | viability ([15]; at 5 µM, OCI-C5x cells, with rucaparib 10 µM, 100% = cells with rucaparib alone) 123% | viability ([15]; at 5 µM, OCI-C5x cells, without rucaparib) 126% | viability ([15]; at 5 µM, OCI-P5x cells, without rucaparib) 116%

CC(=O)[C@H]1CC[C@H]2[C@@H]3CC=C4C[C@@H](O)CC[C@]4(C)[C@H]3CC[C@]12C
inactive: parasite load remaining [16] 90.8% and 62.2% and 6.53% | nuclear beta-catenin stimulation ([1]; at 10 µM) 3% | insulin secretion stimulation [2] -2% | viability decrease [3] 7.55% | tube area decrease [4] 8.7% | GLP1 secretion stimulation [5] 1.9% | inhibition of viability [6] -2.4% | viability decrease (inhibition) [8] 18.9% | outcome [9] | outcome [10] | outcome [11] | outcome [12] | fold change [13, 19] 0.857 and 0.834 | z-score [14, 23] 0.44 and 0.49 | remaining NAD [17] 10 nM | z-score [18] -1.23
10500 and 11000: cell count [13, 22]
1.6%: nuclear beta-catenin stimulation ([1]; stimulation, at 2 µM)
110% and 79.4% and 65.5%: viability [16]
active: viability decrease (inhibition) [7] 82%
0.646 and 0.0253: z-score [14, 24]
8970 and 9160: cell count [13, 21]
1.38 and 1.19: fold change [13, 20]

Source: PubChem BioAssay
